Experimental data published in PubChem BioAssay (NCATS).
Results filed as inconclusive are left out. Where a call stands in place of a potency, no number is given. The source made the active and inactive calls. The call rests on the fitted dose curve; in most records, active means well fitted inhibition curve with a large enough effect; inconclusive means small, poorly fitted or top-dose-only effect; inactive means flat fitted curve, though single readings scatter.

Molecular target: Ubiquitin carboxyl-terminal hydrolase 1 (Homo sapiens) (UniProt O94782)
Sequence (O94782 whole entry, looked up): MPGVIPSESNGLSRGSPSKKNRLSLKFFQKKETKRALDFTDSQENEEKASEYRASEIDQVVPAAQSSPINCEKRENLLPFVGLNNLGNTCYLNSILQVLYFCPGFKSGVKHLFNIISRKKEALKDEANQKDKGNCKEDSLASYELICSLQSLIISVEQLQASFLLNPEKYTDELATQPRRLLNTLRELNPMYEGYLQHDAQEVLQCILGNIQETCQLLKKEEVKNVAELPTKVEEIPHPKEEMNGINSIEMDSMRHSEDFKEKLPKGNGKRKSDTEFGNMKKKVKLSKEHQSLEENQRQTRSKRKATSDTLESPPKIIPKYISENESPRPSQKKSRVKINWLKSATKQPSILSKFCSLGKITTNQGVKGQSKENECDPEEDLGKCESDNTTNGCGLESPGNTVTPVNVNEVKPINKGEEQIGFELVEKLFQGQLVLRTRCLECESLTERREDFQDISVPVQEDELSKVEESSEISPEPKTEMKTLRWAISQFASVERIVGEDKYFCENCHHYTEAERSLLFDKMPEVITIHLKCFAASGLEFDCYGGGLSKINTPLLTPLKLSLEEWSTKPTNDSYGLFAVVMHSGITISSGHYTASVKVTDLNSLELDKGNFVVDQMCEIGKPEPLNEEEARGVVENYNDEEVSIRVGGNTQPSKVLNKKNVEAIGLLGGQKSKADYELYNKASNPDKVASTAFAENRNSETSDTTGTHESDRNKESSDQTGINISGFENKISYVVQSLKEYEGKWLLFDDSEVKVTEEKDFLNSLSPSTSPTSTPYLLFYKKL
Assay: Inhibitors of USP1/UAF1: Pilot qHTS (AID 504865); further: nearly all actives have a fitted effect of over 35% in size
Settings: purified USP1/UAF1, Ub-rhodamine cleavage fluorescence; series mostly up to 114 µM
Description: Deubiquitinating enzymes (DUBs) are a class of enzymes that can cleave isopeptide bond formed between the C-terminal carboxylate of ubiquitin and a lysine side-chain amino group on the target protein. Among them, ubiquitin specific proteases (USPs) constitute the largest DUB family. Human USPs are emerging as promising targets for pharmacological intervention because of their connection to a number of human diseases, including prostate, colon and breast cancer (1, 2), pediatric acute lymphoblastic leukemia (3), and familial cylindromatosis (4). The advantage of inhibiting USPs lies in the potential specificity of therapeutic intervention that can lead to better efficacy and reduce nonspecific side effects.
In a collaboration between the University of Delaware and the NIH Chemical Genomics Center, a high-throughput screen assay was developed to screen for USP1/UAF1 inhibitors. This miniaturized assay has a fluorescent read-out and is used to screen the NIH Molecular Libraries Small Molecule Repository (MLSMR) in order to identify a small molecule that inhibits USP1.
NIH Chemical Genomics Center [NCGC]
NIH Molecular Libraries Probe Centers Network [MLPCN]
Assay Submitter (PI): Zhihao Zhuang, University of Delaware
1. Priolo, C., et al. (2006) The isopeptidase USP2a protects human prostate cancer from apoptosis. Cancer Res 66, 8625-8632
2. Popov, N., et al. (2007) The ubiquitin-specific protease USP28 is required for MYC stability. Nat Cell Biol 9, 765-774
3. De Pitta, C., et al. (2005) A leukemia-enriched cDNA microarray platform identifies new transcripts with relevance to the biology of pediatric acute lymphoblastic leukemia. Haematologica 90, 890-898
4. Kovalenko, A., et al. (2003) The tumour suppressor CYLD negatively regulates NF-kappaB signalling by deubiquitination. Nature 424, 801-805
3 microliters of reagents (buffer in columns 3 and 4 as negative control and 1nM USP1/UAF1 complex in columns 1, 2, and 5-48) are dispensed into Greiner black solid bottom 1536-well assay plates. Compounds are then transferred via Kalypsys pin tool equipped with 1536-pin array (10nl slotted pins, V&P Scientific, San Diego, CA). Following an incubation step of 15 min at room temperature, 1ul of Ub-Rho substrate (150nM final concentration) is added to initiate the reaction. The plates are immediately centrifuged at 1000 rpm for 15 seconds, and subsequently transferred to a ViewLux high-throughput CCD imager (PerkinElmer) wherein kinetic measurements of fluorescence are acquired using 480 nm excitation/540 nm emission filter set (6 reads every 60 seconds, see Table 1). All reagents are diluted in an assay buffer consisting of 50mM HEPES (pH 7.8), 0.5mM EDTA, 0.1 mg/ml BSA, 1mM TCEP, and 0.01% Tween-20.
Potency means the concentration at half of the fitted maximal effect.

Compound | Potency
COc1ccc(C(Cl)=C(c2ccc(OC)cc2)c2ccc(OC)cc2)cc1 | inactive
O=C(Nc1cccc(C2=NCCN2)c1)Nc1cccc(C2=NCCN2)c1 | inactive
CN=C(N)NCCC[C@H](N)C(=O)O | inactive
CCCN(CCC)S(=O)(=O)c1ccc(C(=O)O)cc1 | inactive
Cc1cccc(C)c1NC(=O)CN1CCCCCC1 | inactive
O=C(O)CCNC(=O)c1ccccc1 | inactive
CCCCN=C(N)N=C(N)N | inactive
O=C(CCN1CCN2CCCC2C1)N1c2ccccc2Sc2ccc(Cl)cc21 (stereo not given) | inactive
CN(C)CCOC(=O)C(c1ccccc1)C1(O)CCCC1 (stereo not given) | inactive
FC(F)(F)C(F)(F)C(F)(F)C(F)(F)C(F)(F)C(F)(F)C(F)(F)C(F)(F)Br | inactive
CCCCCCCCCCCCCC(=O)OC(C)C | inactive
CCOC(=O)c1c(N)sc2c1CCN(Cc1ccccc1)C2 | inactive
CN(C)CCN1C(=O)c2ccccc2N(C)c2ccccc21 | inactive
CCOc1ccc(NC(C)=O)cc1 | inactive
C/C=C/C=N/NC(=O)c1ccncc1 | inactive
CCOCCn1c(N2CCCN(C)CC2)nc2ccccc21 | inactive
O=C1C(O)=C(O)C(=O)C(O)=C1O | 50.1 µM (active)
CCN(CC)CCOC(=O)C(Cc1cccc2ccccc12)CC1CCCO1 (stereo not given) | inactive
CCN(CC)CCNC(=O)c1cc(Br)c(N)cc1OC | inactive
N=C(N)N1CCc2ccccc2C1 | inactive

Compound | Potency
CCCCNC(=O)NS(=O)(=O)c1ccc(N)cc1 | inactive
CN1CCN(CCC(=O)N2c3ccccc3Sc3ccc(C(F)(F)F)cc32)CC1 | inactive
Cc1nc(-c2ccc(Cl)cc2)oc1COC(C)(C)C(=O)O | inactive
O=C(NC1CCN(CCc2c[nH]c3ccccc23)CC1)c1ccccc1 | inactive
Cc1cc(-c2ccccc2)nnc1NCCN1CCOCC1 | inactive
CCCCCCCCCCCCCC[N+](C)(C)Cc1ccccc1 | 28.2 µM (active)
OCCOCCN1CCN(C2=Nc3ccccc3Sc3ccccc32)CC1 | inactive
CCN(CC)CCOC(=O)C1(c2ccccc2)CCCC1 | inactive
CC(C)(C)NC[C@H](O)COc1cccc2c1CCCC2=O | inactive
C[N+]1(C)CCC(=C(c2ccccc2)c2ccccc2)CC1 | inactive
COc1ccc2c(c1)c1c3n2CCN(C)C3=NCC1 | inactive
CC(C)(C)CC(C)(C)c1ccc(O)c(-n2nc3ccccc3n2)c1 | inactive
CCN(CC)CCNc1ccc(CO)c2sc3ccccc3c(=O)c12 | inactive
CCCCCCCCOc1ccc(C(=O)c2ccccc2)c(O)c1 | inactive
COc1ccc(CCN(C)CCCN2CCc3cc(OC)c(OC)cc3CC2=O)cc1OC | inactive
CC[N+](C)(CC)CCOC(=O)C(O)(c1ccccc1)C1CCCCC1 (stereo not given) | inactive
CC(C)NCC(O)c1ccc2ccccc2c1 (stereo not given) | inactive
NC(=O)c1ccccc1O | inactive
Cc1cc2c(OCC(CNC(C)(C)C)OC(=O)c3ccccc3)cccc2[nH]1 (stereo not given) | inactive
CCCCCN=C(N)N/N=C/c1c[nH]c2ccc(OC)cc12 | inactive
